In PubChem BioAssay:
Values without a mark were called inactive. The source made the active and inactive calls. Cut-off read from the data, not from the text of the source, unless noted: active = inhibition above about 44%; inactive = the rest.

Tests used:
[1] = StAR promoter reporter inhibitors, counter-screen for LRH-1 inverse agonist project, cell-based, luminescence, high throughput (AID 651611; in the data active = inhibition above about 28%); conditions: StAR promoter luciferase reporter counterscreen, at 3.6 µM, hits give high values
[2] = biological target: Nuclear receptor subfamily 5 group A member 2 (Homo sapiens) (UniProt O00482); test: LRH-1 (NR5A2) inverse agonists, retest, confirmation, cell-based, luminescence (AID 651613; in the data active = inhibition above about 42%;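 note: HEK293T cells co-transfected with LRH-1 and StAR promoter luciferase reporter; 0% = vehicle wells and 100% = parental cells lacking receptor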); conditions: cell-based LRH-1 luciferase reporter, inverse agonism; at 3.6 µM; hits give high values
Nuclear receptor subfamily 5 group A member 2 (Homo sapiens), sequence (O00482 whole entry, looked up): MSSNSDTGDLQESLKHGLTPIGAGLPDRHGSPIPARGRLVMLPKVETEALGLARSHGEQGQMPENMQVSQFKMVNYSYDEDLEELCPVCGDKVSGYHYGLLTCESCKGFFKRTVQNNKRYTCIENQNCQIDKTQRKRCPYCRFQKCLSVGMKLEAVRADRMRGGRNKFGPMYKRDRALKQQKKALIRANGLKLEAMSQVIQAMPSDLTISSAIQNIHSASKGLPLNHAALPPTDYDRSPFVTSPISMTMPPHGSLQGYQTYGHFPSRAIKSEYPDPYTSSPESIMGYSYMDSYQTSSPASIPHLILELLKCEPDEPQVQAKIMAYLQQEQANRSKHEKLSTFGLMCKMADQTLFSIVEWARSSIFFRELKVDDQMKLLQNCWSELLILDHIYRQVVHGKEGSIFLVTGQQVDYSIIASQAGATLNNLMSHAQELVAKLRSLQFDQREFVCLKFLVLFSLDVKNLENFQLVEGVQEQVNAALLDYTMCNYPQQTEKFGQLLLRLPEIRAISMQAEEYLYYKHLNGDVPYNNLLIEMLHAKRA

[3] = biological target: Steroidogenic factor 1 (Homo sapiens) (UniProt Q13285); test: SF1 (NR5A1) inverse agonists, counter-screen for LRH-1 inverse agonist project, cell-based, luminescence, high throughput (AID 651614); conditions: cell-based SF1 luciferase reporter, at 3.6 µM, hits give high values;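 note: cells cotransfected with StAR promoter reporter and SF1 expression vector; 0% = vehicle on cells with receptor and 100% = vehicle on cells lacking receptor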
Steroidogenic factor 1 (Homo sapiens), sequence (Q13285 whole entry, looked up, the tested form may be a part): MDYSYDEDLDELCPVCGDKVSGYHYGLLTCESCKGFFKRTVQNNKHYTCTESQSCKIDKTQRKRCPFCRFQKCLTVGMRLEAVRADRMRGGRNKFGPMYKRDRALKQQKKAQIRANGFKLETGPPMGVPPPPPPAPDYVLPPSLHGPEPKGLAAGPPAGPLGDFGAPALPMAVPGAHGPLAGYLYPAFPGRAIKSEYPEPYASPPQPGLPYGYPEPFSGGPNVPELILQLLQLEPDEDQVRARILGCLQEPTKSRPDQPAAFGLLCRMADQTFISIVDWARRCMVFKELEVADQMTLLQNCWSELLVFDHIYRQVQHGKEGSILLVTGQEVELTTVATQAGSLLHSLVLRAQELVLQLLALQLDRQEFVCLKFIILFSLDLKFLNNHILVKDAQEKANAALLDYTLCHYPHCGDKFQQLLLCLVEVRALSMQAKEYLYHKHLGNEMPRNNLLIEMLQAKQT

[4] = VP16 transactivation reporter inhibitors, counter-screen for LRH-1 inverse agonist project, cell-based, luminescence, high throughput (AID 651615; in the data active = inhibition above about 33%); conditions: Gal4-VP16 luciferase reporter cells, at 3.6 µM, hits give high values
[5] = test system: transactivating tegument protein VP16 (Human herpesvirus 1); test: VP16 transactivation reporter inhibitors, counter-screen for SRC2 inhibitor project, cell-based, luminescence, single concentration (AID 652007; in the data active = inhibition above about 36%); conditions: cell-based VP16 transactivation luciferase reporter, at 8.9 µM, hits give high values
[6] = biological target: Nuclear receptor coactivator 2 (Homo sapiens) (UniProt Q15596); test: SRC2 coactivator transcriptional activity inhibitors, confirmation, cell-based, luminescence, HEK293, triplicate (AID 652008;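 active = mean inhibition above 46.5%, the solvent-only control mean plus 3 SD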;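 note: 0% = DMSO-treated cells and 100% = Gossypol at 36 µM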); conditions: HEK293 GAL4-SRC2 luciferase reporter, at 8.9 µM, hits give high values
Nuclear receptor coactivator 2 (Homo sapiens), sequence (Q15596 whole entry, looked up, the tested form may be a part): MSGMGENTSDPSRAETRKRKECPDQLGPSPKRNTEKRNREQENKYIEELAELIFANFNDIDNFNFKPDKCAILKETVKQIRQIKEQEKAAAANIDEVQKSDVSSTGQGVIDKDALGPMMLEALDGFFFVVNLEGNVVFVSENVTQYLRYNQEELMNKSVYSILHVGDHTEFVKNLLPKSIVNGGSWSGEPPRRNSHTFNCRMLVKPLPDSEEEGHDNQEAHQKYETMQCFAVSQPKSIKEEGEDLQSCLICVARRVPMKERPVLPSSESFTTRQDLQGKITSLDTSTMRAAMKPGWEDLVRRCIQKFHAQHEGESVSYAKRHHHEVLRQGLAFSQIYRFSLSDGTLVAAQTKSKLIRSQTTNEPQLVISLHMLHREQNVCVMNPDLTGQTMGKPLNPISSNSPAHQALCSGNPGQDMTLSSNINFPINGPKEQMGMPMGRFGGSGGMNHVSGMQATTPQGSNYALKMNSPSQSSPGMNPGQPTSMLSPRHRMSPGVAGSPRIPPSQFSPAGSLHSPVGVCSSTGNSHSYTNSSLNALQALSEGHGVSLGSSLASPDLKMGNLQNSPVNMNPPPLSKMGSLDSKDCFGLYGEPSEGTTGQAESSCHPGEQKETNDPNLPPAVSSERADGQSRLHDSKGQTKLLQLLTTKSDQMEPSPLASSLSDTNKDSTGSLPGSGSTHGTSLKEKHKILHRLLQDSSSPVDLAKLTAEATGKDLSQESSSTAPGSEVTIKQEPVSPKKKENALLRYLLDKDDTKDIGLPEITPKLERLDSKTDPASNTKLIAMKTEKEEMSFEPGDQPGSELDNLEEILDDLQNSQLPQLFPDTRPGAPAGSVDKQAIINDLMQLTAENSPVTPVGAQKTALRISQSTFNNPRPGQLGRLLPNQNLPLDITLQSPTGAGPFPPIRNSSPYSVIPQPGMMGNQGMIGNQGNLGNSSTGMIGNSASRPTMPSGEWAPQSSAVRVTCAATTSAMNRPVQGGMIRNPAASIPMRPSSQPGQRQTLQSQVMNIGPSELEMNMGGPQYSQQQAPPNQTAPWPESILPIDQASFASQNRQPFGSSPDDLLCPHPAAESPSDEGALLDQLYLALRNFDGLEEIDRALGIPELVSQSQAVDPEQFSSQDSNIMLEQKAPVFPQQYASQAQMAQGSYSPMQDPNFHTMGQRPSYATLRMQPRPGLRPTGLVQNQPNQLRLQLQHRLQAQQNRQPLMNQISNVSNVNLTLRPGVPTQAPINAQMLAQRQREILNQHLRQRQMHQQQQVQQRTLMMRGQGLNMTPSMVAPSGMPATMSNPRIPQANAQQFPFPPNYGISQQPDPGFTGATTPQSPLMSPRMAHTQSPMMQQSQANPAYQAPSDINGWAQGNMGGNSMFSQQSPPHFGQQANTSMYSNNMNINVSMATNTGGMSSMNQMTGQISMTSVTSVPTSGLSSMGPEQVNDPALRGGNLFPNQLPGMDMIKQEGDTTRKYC

## CCCc1nc(SCC(=O)c2ccc(F)cc2)c2ccccc2n1
[1]
  inhibition: 5.26%
[2]
  inhibition: 46.9% (active)
[3]
  inhibition: 55.7% (active)
[4]
  inhibition: -0.25%

## Cc1ccc(-c2nc3ncccc3o2)cc1NC(=O)c1ccc([N+](=O)[O-])o1
[1]
  inhibition: 24.2%
[2]
  inhibition: 57.8% (active)
[3]
  inhibition: 69.4% (active)
[4]
  inhibition: -15.3%

## Cc1cc(OCC(=O)Nc2nccs2)c2c(C)c(C)c(=O)oc2c1
[1]
  inhibition: 42% (active)
[2]
  inhibition: 74.5% (active)
[3]
  inhibition: 66.2% (active)
[4]
  inhibition: -127%

## O=C(Nc1ccc(Cl)cc1)/C(=C/c1cccc(O)c1)c1nc2ccccc2s1
[1]
  inhibition: 52% (active)
[2]
  inhibition: 78.1% (active)
[3]
  inhibition: 78.1% (active)
[4]
  inhibition: 71.2% (active)
[5]
  inhibition: 48.6% (active)
[6]
  inhibition: 80.7% (active)

## Cc1ccc2nc(-c3ccc(NS(C)(=O)=O)cc3)cc(-c3ccccc3)c2c1
[1]
  inhibition: 8.04%
[2]
  inhibition: 51.1% (active)
[3]
  inhibition: 51.8% (active)
[4]
  inhibition: -2.14%

## O=C(Nc1nc(-c2ccccn2)cs1)c1ccc([N+](=O)[O-])o1
[1]
  inhibition: 32% (active)
[2]
  inhibition: 69.5% (active)
[3]
  inhibition: 77.7% (active)
[4]
  inhibition: 16.4%

## O=C(COC(=O)c1ccc(Br)o1)Nc1ccc2c(c1)OCCO2
[1]
  inhibition: 22%
[2]
  inhibition: 59.4% (active)
[3]
  inhibition: 63.1% (active)
[4]
  inhibition: 1.94%

## N#CC1=C(N)C(C#N)(C#N)[C@H](c2c(F)cccc2F)[C@H]2CC3(CC=C12)OCCO3
[1]
  inhibition: 16.1%
[2]
  inhibition: 60.9% (active)
[3]
  inhibition: 54% (active)
[4]
  inhibition: 17.2%

## CN1CCN(c2ccccc2NC(=O)c2ccc(-c3cccc([N+](=O)[O-])c3)o2)CC1
[1]
  inhibition: 11.9%
[2]
  inhibition: 42.9% (active)
[3]
  inhibition: 49.6% (active)
[4]
  inhibition: 2.32%
